Rows were chosen to be rich in hits. Some 3.5% of all compounds tested hit in one or more screens of this group.
GPR151 activ = activators of human GPR151. Q8TDV0. PathHunter beta-arrestin GPR151 cells, luminescence. activation, % at 11.2 µM. 650,000 compounds, 1% hits. AID 1508602; in the data active = activation above about 4.9%;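 note: 0% = median of compound wells and 100% = cells with positive control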
TEAD-YAP block = TEAD-YAP interaction inhibition | inhibition, % at 9.12 µM | 640,000 compounds, 1.4% hits | HEK-TIYL cells, TEAD-Gal4/YAP UAS-luciferase luminescence; in the data active = inhibition above about 32%;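 note: 0% = median of test compound wells and 100% = reference inhibitor wells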
FBW7 act = activators of human E3 ligase FBW7 | Q969H0 | AlphaScreen FBW7–phospho-cyclin E peptide binding, activator screen | normalized activity (activation), % at 26.1 µM | 650,000 compounds, 0.13% hits | AID 1259310; in the data active = normalized activity above about 1.9%;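 note: purified mutant Fbw7 with reduced substrate affinity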
MITF primary = blocks human microphthalmia-associated transcription factor; 650,000 compounds, 0.91% hits; AID 1259374; AlphaScreen MITF homodimerization, bead proximity signal; inhibition, % at 2.6 µM; in the data active = inhibition above about 50%;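 note: 0% = vehicle wells with protein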
Target sequence (O75030 whole entry, looked up): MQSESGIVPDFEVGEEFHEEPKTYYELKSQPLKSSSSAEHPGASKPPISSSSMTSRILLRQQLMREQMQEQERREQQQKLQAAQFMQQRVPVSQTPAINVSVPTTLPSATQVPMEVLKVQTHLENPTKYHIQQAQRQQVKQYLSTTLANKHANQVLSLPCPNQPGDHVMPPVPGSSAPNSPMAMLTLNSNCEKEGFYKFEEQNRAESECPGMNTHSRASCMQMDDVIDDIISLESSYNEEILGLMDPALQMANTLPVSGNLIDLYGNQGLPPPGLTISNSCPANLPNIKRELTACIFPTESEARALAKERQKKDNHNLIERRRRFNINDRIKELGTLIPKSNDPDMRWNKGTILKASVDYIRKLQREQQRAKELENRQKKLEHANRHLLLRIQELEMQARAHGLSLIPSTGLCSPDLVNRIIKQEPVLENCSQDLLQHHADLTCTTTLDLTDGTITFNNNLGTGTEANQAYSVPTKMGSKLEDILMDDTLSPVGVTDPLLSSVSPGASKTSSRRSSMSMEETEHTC
GPR151 conf act = confirmation of human GPR151 activators; shares compounds with GPR151 activ; activation, % at 11.2 µM; GPR151 PathHunter beta-arrestin cells, luminescence, 90 min; % of EA-reagent control over plate median; 6,700 tested, under 10 active;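 active = mean percent activation across replicates above the confirmation screen cutoff of 4.91%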
GPR119 counter = activates human GPR119 in a GPR151 counter-screen | shares compounds with GPR151 activ | GPR119 PathHunter beta-arrestin cells, luminescence, 90 min; 0 = compound-well median, 100 = enzyme-acceptor control | activation, % at 11.2 µM | 6,700 compounds, 0.3% hits | AID 1508611;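 active = mean percent activation in the counterscreen above 29.09%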;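 note: counterscreen on off-target GPR119 to flag nonselective hits from the GPR151 activator screen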
An asterisk follows results filed as active; . = no result shown.

SMILES | GPR151 activ | TEAD-YAP block | FBW7 act | MITF primary | GPR151 conf act | GPR119 counter
Cc1cnc(Nc2cccc(N3CCOCC3)c2)cc1Nc1ccccc1C(N)=O | 1 | 26 | 0 | -6 | . | .
O=C(COc1ccccc1)N1C(=O)c2ccccc2S1(=O)=O | 5.2* | 2 | 0 | 10 | 1 | 2
O=C1NC(c2ccccc2)=NC1(NS(=O)(=O)c1ccc(Cl)cc1)C(F)(F)F (stereo not drawn) | 6.9* | -2 | 0 | 9 | 0 | 3
CCC(C)NC(=O)c1ccc2nc(NC(=O)c3ccc([N+](=O)[O-])cc3)sc2c1 (stereo not drawn) | 8.8* | 3 | 0 | 13 | 0 | 1
COc1ccc(/C=N/Nc2nnc(Cc3ccccc3)c(=O)[nH]2)cc1OC | 0 | 4 | 0 | 15 | . | .
COc1c(N)cc([N+](=O)[O-])c(OC)c1C | 0 | 13 | 0 | -6 | . | .
O=C(N/C(=C/c1ccc(Cl)cc1)C(=O)N1CCOCC1)c1ccccc1Br | 6.3* | 12 | 0 | 10 | -1 | -13
CC(=O)c1cccc(NC(=O)/C(=C/c2cccc([N+](=O)[O-])c2)NC(=O)C2CCCCC2)c1 | 3 | 12 | 0 | -10 | . | .
O=C1C=Cc2ccc(N3CCOCC3)c3cccc1c23 | 6.1* | -13 | 0 | 13 | 0 | 7
COc1ccccc1OCc1nc2ccc(-c3ccnc(N)n3)cc2[nH]1 | 0 | 14 | 0 | 12 | . | .
CCN(CC)CCCCNc1ncc2cc(-c3cc(OC)cc(OC)c3)c(NC(=O)NC(C)(C)C)nc2n1 | 5.3* | . | . | 5 | -1 | 4
CCC1=NN(C(=O)Cc2ccccc2)C(O)(c2ccccc2)C1 (stereo not drawn) | 6.9* | -5 | 0 | 6 | 0 | 7
O=C(NCCOc1ccccc1)c1cccc(-c2ccccc2)n1 | -1 | -1 | 0 | 15 | . | .
CCOc1cc(Cl)c(/C=C2/NC(=O)NC2=O)cc1OCC | -1 | -11 | 0 | 4 | . | .
S=C(NCCCn1ccnc1)Nc1ccc(Br)cc1 | 5.1* | -5 | 0 | 8 | -1 | -8
CC(C)N1CCC(=NNC(=O)c2ccc(C(C)(C)C)cc2)CC1 | 6.7* | 0 | 0 | -6 | 2 | -2
CCN(Cc1c(C(=O)OC)nnn1-c1nonc1N)c1ccccc1 | 5.1* | -6 | 0 | 12 | -1 | -20
CCN(CC)CCCCCCNc1cc(OC)cc2c(C)ccnc12 | -2 | . | . | . | . | .
CCOc1ccccc1NC(=O)C1CCCN(c2c(CC)c(C)nc3ncnn23)C1 (stereo not drawn) | 0 | -1 | 0 | -11 | . | .
CCN(CC(N)=O)S(=O)(=O)c1cc(Cl)ccc1Cl | 5.0* | -3 | 0 | -15 | 1 | 3
O=c1c(Oc2ccc(Cl)cc2)coc2cc(O)ccc12 | 2 | -4 | 0 | 12 | . | .
CCCN1C(=O)c2ccc(C(=O)Nc3ccc(O)cc3C)cc2C1=O | -2 | 6 | 0 | 4 | . | .
Cn1c(=O)c2c(NC(=O)c3c(F)cccc3F)ccnc2n(C)c1=O | 10* | 1 | 0 | 6 | -1 | 3
O=C(CNC(=O)c1cccc(F)c1)N/N=C/c1cc(I)ccc1O | 5.0* | 12 | 0 | 8 | 0 | 3
CCN(CC)S(=O)(=O)c1ccc(N/N=C/c2ccc(O)c(OC)c2)nc1 | 2 | -6 | 0 | 7 | . | .
SMILES | GPR151 activ | TEAD-YAP block | FBW7 act | MITF primary | GPR151 conf act | GPR119 counter
COc1cccc(/C(O)=C2\C(=O)C(=O)N(c3cc(C)on3)C2c2ccc([N+](=O)[O-])cc2)c1 (stereo not drawn) | 0 | 8 | 0 | -1 | . | .
COc1cccc(N2CC(C(=O)Oc3ccc4ccccc4c3)CC2=O)c1 (stereo not drawn) | 7.3* | -8 | 0 | 3 | 0 | -1
CCN(CC(=O)Nc1ccc(NC(C)=O)cc1)S(=O)(=O)/C=C/c1ccccc1 | 7.4* | -3 | 0 | 5 | 0 | 4
CCNc1ncc(C)c(NCc2cccc(C(F)(F)F)c2)n1 | 3 | 23 | 0 | -5 | . | .
Nc1nc(SCc2nc(-c3ccccc3)no2)[nH]c(=O)c1-c1ccccc1 | 6.0* | 1 | 0 | -2 | -2 | -16
CCN1CCN(CC(=O)Nc2ccc(C(C)=O)cc2)CC1 | 7.5* | 8 | 0 | -2 | 0 | 5
O=C(Nc1nc(-c2ccccc2)cs1)c1cc([N+](=O)[O-])ccc1Br | -1 | 23 | 0 | 1 | . | .
Cc1nonc1N=NN(Cc1ccc([N+](=O)[O-])cc1)c1nonc1C | 7.4* | 8 | 0 | 9 | 0 | -5
CC(C)c1cc(C(=O)Nc2ccc(F)cc2)nn1-c1nc2ccccc2s1 | 1 | -7 | 0 | 34 | . | .

Screening results from PubChem.
